# Shn3 inh set2 = inhibitors of Schnurri-3 3'UTR reporter in osteoblasts | inhibition, % at 12.5 µM | actives 0.52% (n = 360,000) | Clone20 osteoblast Shn3 3'UTR firefly luciferase, 24 h | AID 588674;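 active = mean inhibition of at least 75% with every replicate also reaching 75%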;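 also: 0% = median of neutral control wells and 100% = pilot-screen positive control compound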
# PAX8 reporter = inhibitors of PAX8 transcriptional activity in RMG-I cells; RMG-I TPO-luciferase reporter, SteadyGlo, 24 h; inhibition, % at 12.6 µM; actives 1.2% (n = 360,000); AID 652154;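 active = mean replicate inhibition at least 60% with every replicate also reaching 60%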;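 also: luciferase light reporting Pax8 driven TPO promoter activity; plate controls were median of neutral control wells for no effect and mitoxantrone controls for full effect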
# CSC inhib = blocks cancer stem cells. inhibition, % at 7.5 µM. AID 2717. cancer stem cell-like cells viability, luminescence. actives 1.1% (n = 300,000); in the data active = inhibition above about 75%; tested in HMLE shEcad cells
# Beta cell apopt = blocks beta cell apoptosis. INS-1E cytokine-induced death, ATP luminescence, 48 h; percent of positive-control rescue, neutral wells zero. protection from apoptosis, % (test concentration not listed). actives 0.8% (n = 300,000). AID 435005;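 active = Every replicate reaches about 75%, or at least half do and their mean reaches it too, limit read from the data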;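 also: 0% = cytokine-treated negative control wells and 100% = positive control rescue; higher means more ATP so stronger rescue from cytokine killing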
# Mdm2 MdmX PPI = disrupts the human Mdm2-MdmX interaction; inhibition, % at 8 µM; actives 3% (n = 330,000); SaOS-2 split-luciferase Mdm2/MdmX complementation, luminescence;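 active = inhibition of at least 50% at 8 µM in the primary screen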
# Target sequence (O15151 whole entry, looked up): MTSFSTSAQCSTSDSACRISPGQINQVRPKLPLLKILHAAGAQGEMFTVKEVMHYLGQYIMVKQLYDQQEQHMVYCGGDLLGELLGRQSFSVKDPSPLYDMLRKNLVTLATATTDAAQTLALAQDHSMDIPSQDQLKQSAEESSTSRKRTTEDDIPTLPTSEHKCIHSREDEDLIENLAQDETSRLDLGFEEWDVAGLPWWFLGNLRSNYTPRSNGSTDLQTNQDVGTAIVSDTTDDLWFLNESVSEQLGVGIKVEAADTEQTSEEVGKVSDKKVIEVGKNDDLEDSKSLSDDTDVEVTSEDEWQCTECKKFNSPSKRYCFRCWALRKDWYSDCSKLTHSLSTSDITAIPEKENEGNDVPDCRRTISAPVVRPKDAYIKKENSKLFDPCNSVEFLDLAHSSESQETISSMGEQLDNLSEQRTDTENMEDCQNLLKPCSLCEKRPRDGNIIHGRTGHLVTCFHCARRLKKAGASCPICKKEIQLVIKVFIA
# Target sequence (Q00987 whole entry, looked up): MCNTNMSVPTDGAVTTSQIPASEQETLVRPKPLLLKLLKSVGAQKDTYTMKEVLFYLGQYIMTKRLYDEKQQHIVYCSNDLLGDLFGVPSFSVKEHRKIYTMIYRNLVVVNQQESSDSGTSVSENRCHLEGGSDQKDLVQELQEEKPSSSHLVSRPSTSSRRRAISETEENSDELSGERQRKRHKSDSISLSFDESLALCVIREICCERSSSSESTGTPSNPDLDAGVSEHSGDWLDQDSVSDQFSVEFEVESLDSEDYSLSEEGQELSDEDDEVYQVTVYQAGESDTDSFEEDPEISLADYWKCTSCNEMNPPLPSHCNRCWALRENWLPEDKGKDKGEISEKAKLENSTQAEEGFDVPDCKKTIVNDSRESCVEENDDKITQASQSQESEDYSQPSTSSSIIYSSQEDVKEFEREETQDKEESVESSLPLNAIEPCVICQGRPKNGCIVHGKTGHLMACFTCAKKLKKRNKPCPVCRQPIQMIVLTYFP
# Gli-Sufu block = antagonists of Gli-Sufu signaling; Sufu-KO-LIGHT fibroblasts, Gli luciferase reporter luminescence; inhibition, % at 5 µM; actives 0.74% (n = 340,000);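 active = inhibition above about 55%, limit read from the data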;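 also: 0% = DMSO-treated cells and 100% = wells with medium but no cells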
# Mdm2 MdmX conf = human Mdm2/MdmX binding inhibition, confirmed; shares compounds with Mdm2 MdmX PPI; luminescent assay; inhibition, % at 8 µM; actives 55% (n = 10,000); AID 489028; in the data active = inhibition above about 40%
# FLuc counter = inhibits full-length luciferase, flagging false Mdm2/MdmX hits; SaOS-2 full-length luciferase counterscreen, luminescence; actives 77% (n = 6,200); shares compounds with Mdm2 MdmX PPI; inhibition, % at 8 µM;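 active = mean inhibition at 8 µM reaching about 37%, which flags the compound as non-specific, limit read from the data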;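 also: p53-null SaOS-2 cells with luciferase driven by a doxycycline-inducible promoter; compound on cells about two nights before reading with doxycycline added after day one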
# Gli antag conf = confirmation of Gli-SUFU pathway antagonists; shares compounds with Gli-Sufu block; Sufu-KO-LIGHT cells, Gli luciferase reporter, luminescence; inhibition, % at 5 µM; actives 40% (n = 2,500);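 active = mean inhibition at 5 µM reaching about 45%, limit read from the data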;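 also: plate controls were DMSO-treated cells for no effect and wells lacking cells for full effect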
# Gli cytotox = counter-screen for Gli-SUFU antagonists: cytotoxicity. actives 32% (n = 2,500). shares compounds with Gli-Sufu block. AID 651994. cytotoxicity, % at 5 µM. Sufu-KO-LIGHT cells cytotoxicity, ATP luminescence;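 active = mean cytotoxicity at 5 µM above about 25%, limit read from the data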;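 also: cells exposed to compound overnight for roughly 16 to 18 hours; plate controls were DMSO wells with cells for no effect and medium without cells for full effect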
# Wnt3a counter = Wnt3a reporter inhibition counter-screen; shares compounds with Gli-Sufu block; Wnt-LIGHT cells, Wnt3a-driven luciferase reporter, luminescence; actives 20% (n = 2,500); inhibition, % at 6.25 µM; AID 651995;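 active = mean inhibition above about 25%, limit read from the data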
# Numbers without * were called inactive; . = not tested or not shown. Most compounds without a hit are left out; they make up all but 4% or so of the library.
SMILES,Shn3 inh set2,PAX8 reporter,CSC inhib,Beta cell apopt,Mdm2 MdmX PPI,Gli-Sufu block,Mdm2 MdmX conf,FLuc counter,Gli antag conf,Gli cytotox,Wnt3a counter
Cc1cccc(NC(=O)c2cnn(-c3ccc(F)cc3)c2C2CCNCC2)c1C,6.1,2.7,-13.5,-6.0,26.5,54.8,.,.,18.1,-1.2,11.3
COC(=O)c1cnc(Oc2ccc(NC(=O)NC(=O)c3c(OC)cccc3OC)cc2)cc1C(F)(F)F,37.3,72.8*,40.8,32.7,76.1*,51.7,57.5*,80.0*,53.4*,58.2*,-31.2
CCc1ccc(C2CC(c3ccccc3)Nc3nc(N)nn32)cc1 (stereo not drawn),1.9,-3.4,-23.0,-1.2,4.0,-1.8,.,.,.,.,.
CC(C)(C)c1ccc(C(=O)NCCCN2CCN(CCCNC(=O)c3ccc(C(C)(C)C)cc3)CC2)cc1,83.0,70.1*,101.7*,.,94.6*,71.7*,95.1*,57.1*,14.6,23.6,10.1
COC1=C(Nc2ccc(O)cc2)C(=O)c2ccccc2C1=O,-2.0,35.0,20.8,52.2,-31.9,-3.0,.,.,.,.,.
Cc1cc(N/N=C/c2cccc([N+](=O)[O-])c2)nc(-n2nc(C)cc2C)n1,18.1,-5.5,29.5,59.1,15.2,4.8,.,.,.,.,.
CCCCc1ccc(NC(=O)C(=O)NCCN2CCN(Cc3ccc([N+](=O)[O-])cc3)CC2)cc1,93.7*,1.2,-10.0,52.2,66.8*,56.0*,36.1,.,42.9,19.4,5.5
CC(C)=CCN1CCN(Cc2cccn2-c2ncccn2)CC1CCO (stereo not drawn),-13.0,-1.1,-9.8,-5.3,-9.6,50.9,.,.,17.6,5.0,-37.9
CCO[C@@H]1OC(C(=O)NCc2nc3ccccc3[nH]2)=C[C@H](C(C)(C)C)[C@H]1CCCO,34.2,64.4*,-4.8,17.8,54.4*,50.6,49.6*,94.6*,58.0*,60.1*,-51.2
COc1ccc(-c2nn(-c3ccccc3)cc2/C=N/NC(=O)c2ccc(Br)o2)cc1,15.8,.,24.0,.,68.5*,51.6,-37.8,.,63.0*,22.8,-27.8
C=CCn1c(C)cc(C2=NNC(=NC(C)(C)C)SC2)c1C,10.6,13.3,32.8,25.1,87.8*,72.3*,93.0*,80.1*,75.4*,50.2*,98.3*
O=c1[nH]c(=O)n(-c2ccc(F)cc2)c2c1C(C(F)(F)F)(C(F)(F)F)N=C(c1ccc(F)cc1)N2,35.5,15.0,.,75.8*,53.3*,75.2*,38.1,68.4*,68.5*,10.0,77.2*
O=C(NC(=O)N1CCN(c2cccc(Cl)c2)CC1)c1ccccc1,-28.3,.,58.0,4.7,6.9,9.0,.,.,.,.,.
CCOc1ccccc1C1C2=C(COC2=O)Nc2cc3c(cc21)OCO3 (stereo not drawn),35.5,87.9*,38.7,34.9,68.6*,54.9,57.2*,65.5*,51.6*,62.2*,12.8
O=C(Nc1cccc(Cl)c1)Nc1nnc(-c2ccncc2)s1,34.8,103.5*,65.2,99.6*,100.0*,56.9*,98.2*,56.4*,60.9*,19.2,68.9*
Cc1onc(-c2ccccc2Cl)c1-c1nc(-c2ccccn2)no1,8.0,.,10.2,-3.0,19.4,-13.0,.,.,.,.,.
Cc1cc(-c2ccccc2)nc(N/N=C/c2ccc(O)cc2)n1,-43.5,-107.3,.,.,14.5,-12.6,.,.,.,.,.
C[C@H](CO)N1C[C@H](C)[C@@H](CN(C)S(=O)(=O)CC(F)(F)F)OCc2ccccc2-c2c(n(C)c3ccccc23)C1=O,.,8.1,.,.,.,.,.,.,.,.,.
CN(C)CCN=Cc1c(O)n(Cc2ccccc2)c(=O)c2ccccc12,-7.7,-12.6,-2.8,5.8,8.6,8.6,.,.,.,.,.
